The values that follow come from article PMC12529666, “Dysregulation of AGO2-miRNA dynamics underlies the AGO2-associated Lessel–Kreienkamp syndrome”.

Holding throughout (experiment): RNA Bind-n-Seq (nitrocellulose filter binding and sequencing); miR-122 guide loaded in AGO2; 60 min incubation; 30 mM Tris pH 8.0, 100 mM potassium acetate, 2 mM magnesium acetate, 0.5 mM TCEP, 0.005% NP-40, 0.01 mg/ml yeast tRNA; 3 nM AGO2-miR-122, 100 nM RNA library; 60; high values mean tight binding
Common to all, as to conditions: protein: recombinant; tags: His6 (N-terminal, pFastBac HTA)

The target in one test is AGO2 L192P (Homo sapiens, UniProt Q9UKV8 1-859, L192P;S387D;S824A;S828D;S831D;S834A). In short, it runs like this: (§1)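 Fold enrichment is each target's read fraction divided by its read fraction in the input library. Sf9 insect cells expressed His-tagged AGO2 from baculovirus; the protein was loaded with a synthetic guide RNA and purified by Ni-NTA and a biotinylated capture oligo. The bound RNA was extracted, reverse-transcribed, barcode-amplified and sequenced on Illumina.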
AGO2 L192P, sequence (Q9UKV8 whole entry L192P/S387D/S824A/S828D/S831D/S834A): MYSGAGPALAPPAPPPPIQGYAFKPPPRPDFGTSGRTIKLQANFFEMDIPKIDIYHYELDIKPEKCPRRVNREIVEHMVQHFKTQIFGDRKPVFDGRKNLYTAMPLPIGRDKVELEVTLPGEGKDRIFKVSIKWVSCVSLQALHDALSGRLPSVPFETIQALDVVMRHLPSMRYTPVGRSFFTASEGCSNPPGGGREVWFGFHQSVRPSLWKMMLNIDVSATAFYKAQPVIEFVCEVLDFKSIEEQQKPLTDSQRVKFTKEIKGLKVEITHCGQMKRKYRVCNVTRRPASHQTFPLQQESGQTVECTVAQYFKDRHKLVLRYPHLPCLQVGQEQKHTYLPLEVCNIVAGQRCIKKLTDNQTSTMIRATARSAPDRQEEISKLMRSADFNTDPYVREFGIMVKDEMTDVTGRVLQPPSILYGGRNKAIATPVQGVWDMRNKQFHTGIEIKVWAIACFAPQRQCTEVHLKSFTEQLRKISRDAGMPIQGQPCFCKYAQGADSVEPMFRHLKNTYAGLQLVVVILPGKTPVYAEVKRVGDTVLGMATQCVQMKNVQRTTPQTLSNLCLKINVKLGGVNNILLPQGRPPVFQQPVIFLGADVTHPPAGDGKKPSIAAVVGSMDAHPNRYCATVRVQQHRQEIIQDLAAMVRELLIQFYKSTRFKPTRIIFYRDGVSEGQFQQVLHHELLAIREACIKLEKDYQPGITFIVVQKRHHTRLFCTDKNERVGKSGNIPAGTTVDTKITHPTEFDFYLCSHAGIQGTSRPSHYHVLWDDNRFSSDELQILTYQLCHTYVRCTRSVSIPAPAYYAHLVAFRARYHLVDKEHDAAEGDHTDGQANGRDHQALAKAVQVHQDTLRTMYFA

Another test concerns the target AGO2 A367P (Homo sapiens, UniProt Q9UKV8 1-859, A367P;S387D;S824A;S828D;S831D;S834A). In short, it runs like this: as §1
In the next test the target is AGO2 T357M (Homo sapiens, UniProt Q9UKV8 1-859, T357M;S387D;S824A;S828D;S831D;S834A). In short, it runs like this: as §1
AGO2 T357M, sequence (Q9UKV8 whole entry T357M/S387D/S824A/S828D/S831D/S834A): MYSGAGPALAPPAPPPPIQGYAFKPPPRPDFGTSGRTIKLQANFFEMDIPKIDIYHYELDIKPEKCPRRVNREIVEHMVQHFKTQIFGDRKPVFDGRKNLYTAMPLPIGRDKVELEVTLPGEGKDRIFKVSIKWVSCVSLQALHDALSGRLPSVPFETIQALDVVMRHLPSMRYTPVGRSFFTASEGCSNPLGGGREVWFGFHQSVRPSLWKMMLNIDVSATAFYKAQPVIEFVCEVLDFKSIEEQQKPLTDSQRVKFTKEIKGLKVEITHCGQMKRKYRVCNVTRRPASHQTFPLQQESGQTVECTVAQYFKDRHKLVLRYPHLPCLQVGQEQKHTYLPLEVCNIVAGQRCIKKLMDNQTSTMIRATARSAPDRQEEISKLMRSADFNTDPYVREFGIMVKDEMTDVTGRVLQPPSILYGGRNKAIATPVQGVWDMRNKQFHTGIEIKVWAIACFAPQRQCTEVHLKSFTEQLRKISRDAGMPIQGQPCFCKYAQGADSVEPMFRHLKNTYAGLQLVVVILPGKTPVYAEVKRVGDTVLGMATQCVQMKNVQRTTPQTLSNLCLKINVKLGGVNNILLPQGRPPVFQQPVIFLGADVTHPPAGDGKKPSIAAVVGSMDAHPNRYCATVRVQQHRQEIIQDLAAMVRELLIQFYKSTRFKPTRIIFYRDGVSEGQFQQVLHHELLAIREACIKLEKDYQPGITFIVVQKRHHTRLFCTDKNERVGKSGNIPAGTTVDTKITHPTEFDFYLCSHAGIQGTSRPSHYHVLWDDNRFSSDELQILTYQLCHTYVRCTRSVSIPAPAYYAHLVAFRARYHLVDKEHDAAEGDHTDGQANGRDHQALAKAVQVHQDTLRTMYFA

AGO2 A367P, sequence (Q9UKV8 whole entry A367P/S387D/S824A/S828D/S831D/S834A): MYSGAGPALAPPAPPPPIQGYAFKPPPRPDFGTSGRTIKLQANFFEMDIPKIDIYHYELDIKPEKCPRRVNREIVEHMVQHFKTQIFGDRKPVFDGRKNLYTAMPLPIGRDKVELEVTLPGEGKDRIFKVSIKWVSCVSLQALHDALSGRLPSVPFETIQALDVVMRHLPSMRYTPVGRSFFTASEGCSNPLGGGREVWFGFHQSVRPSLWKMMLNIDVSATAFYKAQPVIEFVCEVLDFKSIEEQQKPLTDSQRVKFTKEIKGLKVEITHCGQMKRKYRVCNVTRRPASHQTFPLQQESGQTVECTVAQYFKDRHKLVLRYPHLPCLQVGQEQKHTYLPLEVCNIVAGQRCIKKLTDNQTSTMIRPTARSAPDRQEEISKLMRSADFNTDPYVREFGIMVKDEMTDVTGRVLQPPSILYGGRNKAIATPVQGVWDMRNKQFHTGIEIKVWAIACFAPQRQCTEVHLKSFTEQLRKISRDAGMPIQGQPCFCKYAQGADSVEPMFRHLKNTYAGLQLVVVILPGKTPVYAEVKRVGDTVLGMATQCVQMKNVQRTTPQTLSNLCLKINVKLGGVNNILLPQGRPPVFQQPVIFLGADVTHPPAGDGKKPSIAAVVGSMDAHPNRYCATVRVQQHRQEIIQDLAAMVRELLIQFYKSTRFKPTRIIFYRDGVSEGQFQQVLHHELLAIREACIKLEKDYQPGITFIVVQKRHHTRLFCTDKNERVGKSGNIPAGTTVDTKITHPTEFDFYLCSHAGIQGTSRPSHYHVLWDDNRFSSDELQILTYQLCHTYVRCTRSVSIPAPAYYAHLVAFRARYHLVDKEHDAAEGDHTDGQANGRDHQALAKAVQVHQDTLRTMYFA

B1: GTATCTTA (ssRNA)
RNA 1: GAGUUCUACAGUCCGACGAUCCCAACGUAUCUUACACCUGGAAUUCUCGGGUGCCAA
RNA 2: UGGAGUGUGACAAUGGUGUUUG
DNA 1: GATCGTCGGACTGTAGAACTC
DNA 2: TTGGCACCCGAGAATTCCA
modifications: constant regions annealed to DNA blockers; guide miR-122 5' phosphate
B1: the binding signal in the test with AGO2 L192P was 0.457 fold enrichment over input; with AGO2 A367P, 0.174 fold enrichment over input; in the test with AGO2 T357M, 0.596 fold enrichment over input.

B2: GCATTCTG (ssRNA)
RNA 1: GAGUUCUACAGUCCGACGAUCCCAACGCAUUCUGCACCUGGAAUUCUCGGGUGCCAA
RNA 2: UGGAGUGUGACAAUGGUGUUUG
DNA 1: GATCGTCGGACTGTAGAACTC
DNA 2: TTGGCACCCGAGAATTCCA
modifications: constant regions annealed to DNA blockers; guide miR-122 5' phosphate
Consider B2, for which the binding signal with AGO2 L192P was 0.359 fold enrichment over input; in the test with AGO2 A367P, 0.137 fold enrichment over input; in the test with AGO2 T357M, 0.44 fold enrichment over input.

B3: ATATTCTG (ssRNA)
RNA 1: GAGUUCUACAGUCCGACGAUCCCAACAUAUUCUGCACCUGGAAUUCUCGGGUGCCAA
RNA 2: UGGAGUGUGACAAUGGUGUUUG
DNA 1: GATCGTCGGACTGTAGAACTC
DNA 2: TTGGCACCCGAGAATTCCA
modifications: constant regions annealed to DNA blockers; guide miR-122 5' phosphate
Regarding B3, the binding signal with AGO2 L192P was 0.389 fold enrichment over input; in the test with AGO2 A367P, 0.137 fold enrichment over input; in the test with AGO2 T357M it was 0.54 fold enrichment over input.

B4: GTACCCTG (ssRNA)
RNA 1: GAGUUCUACAGUCCGACGAUCCCAACGUACCCUGCACCUGGAAUUCUCGGGUGCCAA
RNA 2: UGGAGUGUGACAAUGGUGUUUG
DNA 1: GATCGTCGGACTGTAGAACTC
DNA 2: TTGGCACCCGAGAATTCCA
modifications: constant regions annealed to DNA blockers; guide miR-122 5' phosphate
With B4, the results for the binding signal with AGO2 L192P, in the test with AGO2 A367P and with AGO2 T357M were 0.344 fold enrichment over input, 0.129 fold enrichment over input and 0.483 fold enrichment over input, respectively.

B5: ACGCTTTG (ssRNA)
RNA 1: GAGUUCUACAGUCCGACGAUCCCAACACGCUUUGCACCUGGAAUUCUCGGGUGCCAA
RNA 2: UGGAGUGUGACAAUGGUGUUUG
DNA 1: GATCGTCGGACTGTAGAACTC
DNA 2: TTGGCACCCGAGAATTCCA
modifications: constant regions annealed to DNA blockers; guide miR-122 5' phosphate
For the molecule B5, the binding signal was 0.36 fold enrichment over input with AGO2 L192P, 0.134 fold enrichment over input with AGO2 A367P and 0.52 fold enrichment over input in the test with AGO2 T357M.

B6: GTATTTCG (ssRNA)
RNA 1: GAGUUCUACAGUCCGACGAUCCCAACGUAUUUCGCACCUGGAAUUCUCGGGUGCCAA
RNA 2: UGGAGUGUGACAAUGGUGUUUG
DNA 1: GATCGTCGGACTGTAGAACTC
DNA 2: TTGGCACCCGAGAATTCCA
modifications: constant regions annealed to DNA blockers; guide miR-122 5' phosphate
Consider B6, for which the binding signal with AGO2 L192P was 0.381 fold enrichment over input; with AGO2 A367P, 0.127 fold enrichment over input; with AGO2 T357M, 0.515 fold enrichment over input.

B7: GCACTTTG (ssRNA)
RNA 1: GAGUUCUACAGUCCGACGAUCCCAACGCACUUUGCACCUGGAAUUCUCGGGUGCCAA
RNA 2: UGGAGUGUGACAAUGGUGUUUG
DNA 1: GATCGTCGGACTGTAGAACTC
DNA 2: TTGGCACCCGAGAATTCCA
modifications: constant regions annealed to DNA blockers; guide miR-122 5' phosphate
On to B7, for which the binding signal was 0.325 fold enrichment over input in the test with AGO2 L192P, 0.126 fold enrichment over input with AGO2 A367P and 0.452 fold enrichment over input in the test with AGO2 T357M.

B8: GCATCTCG (ssRNA)
RNA 1: GAGUUCUACAGUCCGACGAUCCCAACGCAUCUCGCACCUGGAAUUCUCGGGUGCCAA
RNA 2: UGGAGUGUGACAAUGGUGUUUG
DNA 1: GATCGTCGGACTGTAGAACTC
DNA 2: TTGGCACCCGAGAATTCCA
modifications: constant regions annealed to DNA blockers; guide miR-122 5' phosphate
As for B8, the binding signal is 0.321 fold enrichment over input in the test with AGO2 L192P, 0.121 fold enrichment over input with AGO2 A367P and 0.4 fold enrichment over input with AGO2 T357M.

B9: ATGCTCTG (ssRNA)
RNA 1: GAGUUCUACAGUCCGACGAUCCCAACAUGCUCUGCACCUGGAAUUCUCGGGUGCCAA
RNA 2: UGGAGUGUGACAAUGGUGUUUG
DNA 1: GATCGTCGGACTGTAGAACTC
DNA 2: TTGGCACCCGAGAATTCCA
modifications: constant regions annealed to DNA blockers; guide miR-122 5' phosphate
As for B9, the binding signal in the test with AGO2 L192P is 0.376 fold enrichment over input; in the test with AGO2 A367P, 0.14 fold enrichment over input; with AGO2 T357M it was 0.486 fold enrichment over input.

B10: GTGTTCTA (ssRNA)
RNA 1: GAGUUCUACAGUCCGACGAUCCCAACGUGUUCUACACCUGGAAUUCUCGGGUGCCAA
RNA 2: UGGAGUGUGACAAUGGUGUUUG
DNA 1: GATCGTCGGACTGTAGAACTC
DNA 2: TTGGCACCCGAGAATTCCA
modifications: constant regions annealed to DNA blockers; guide miR-122 5' phosphate
Regarding B10, the binding signal with AGO2 L192P is 0.435 fold enrichment over input; with AGO2 A367P, 0.156 fold enrichment over input; with AGO2 T357M, 0.531 fold enrichment over input.

B11: GTGTCCCG (ssRNA)
RNA 1: GAGUUCUACAGUCCGACGAUCCCAACGUGUCCCGCACCUGGAAUUCUCGGGUGCCAA
RNA 2: UGGAGUGUGACAAUGGUGUUUG
DNA 1: GATCGTCGGACTGTAGAACTC
DNA 2: TTGGCACCCGAGAATTCCA
modifications: constant regions annealed to DNA blockers; guide miR-122 5' phosphate
For the molecule B11, the binding signal is 0.344 fold enrichment over input with AGO2 L192P, 0.126 fold enrichment over input in the test with AGO2 A367P and 0.447 fold enrichment over input with AGO2 T357M.
